Screening results deposited in PubChem by National Center for Advancing Translational Sciences (NCATS).
Only some compounds are listed: those with a hit (about 6% of all), similar ones and a draw of the others.
D1 agonist: human D1 receptor agonism | HEK293 T-REx D1 cells, calcium flux, agonist mode | activation, % at 2 µM | hit rate 1% among 360,000; in the data active means activation above about 30%; further: 0% is about no effect
Target sequence (P21728 whole entry, looked up): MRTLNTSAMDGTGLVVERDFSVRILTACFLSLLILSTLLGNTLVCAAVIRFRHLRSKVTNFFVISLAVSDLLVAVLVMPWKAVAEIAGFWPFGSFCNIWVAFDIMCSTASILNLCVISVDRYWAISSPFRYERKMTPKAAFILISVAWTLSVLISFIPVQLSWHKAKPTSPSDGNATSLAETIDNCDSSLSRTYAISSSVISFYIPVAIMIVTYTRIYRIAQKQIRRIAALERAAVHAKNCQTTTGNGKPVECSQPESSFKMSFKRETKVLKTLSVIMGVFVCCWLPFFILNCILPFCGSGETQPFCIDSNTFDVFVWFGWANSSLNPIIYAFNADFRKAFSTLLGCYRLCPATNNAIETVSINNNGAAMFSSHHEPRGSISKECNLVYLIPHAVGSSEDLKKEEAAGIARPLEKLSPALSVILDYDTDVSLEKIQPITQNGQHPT
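Agonism was scored from calcium flux recorded over 180 s (1 read/s) after pintool compound addition, following a 10-cycle baseline. Cells were inducible force-coupled HEK293 TREx D1, plated overnight at 30 C and loaded with no-wash calcium dye.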
DRD3 antagonist: D3 dopamine receptor (human) antagonism. P35462. hit rate 2.5% among 360,000. max response, negative = inhibition, %. D3R cells, DiscoveRx beta-arrestin luminescence, antagonist mode; stronger effect = lower value; in the data active means max response below about -50%; inconclusive means no clear call, values can overlap the other calls; further: on the % scale 0 is the no-effect control and ±100 the full control effect
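Cells expressing the human receptor were seeded at 1500 cells/well, incubated overnight at 37 degrees C in 5% CO2, then exposed to library compounds with dopamine controls for 90 minutes at 37 degrees C before luminescent detection.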
D1 PAM: potentiators of human D1 dopamine receptor; P21728; HEK293 TREx D1 cells, calcium flux, dopamine EC20 potentiation; potentiation, % at 10 µM; hit rate 0.036% among 360,000; in the data active means potentiation above about 30%; further: 0% is about no effect
D1 antagonist: human D1 dopamine receptor antagonism | HEK293 TREx D1 cells, calcium flux, dopamine EC80; stronger effect = lower value | activity change, negative = inhibition, % at 10 µM | P21728 | hit rate 3.2% among 360,000 | AID 504652; in the data active means activity change below about -30%; further: on the % scale 0 is the no-effect control and ±100 the full control effect
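Inducible Hek293 Trex D1 cells (tetracycline, overnight, 30 C). Calcium dye 30–90 min RT. Antagonist mode: EC80 dopamine added after 180 s compound read.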
D3 ag: activates the human D3 dopamine receptor. hit rate 0.58% among 410,000. P35462. max activation, %. D3R DiscoveRx beta-arrestin cells, luminescence, 90 min; in the data active means max activation above about 30%; further: 0% is about no effect
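Agonist-mode cell screen: cells plated at 1500/well and incubated overnight at 37 °C, then exposed to library compounds for 90 min at 37 °C. Detection reagent was added for 30–60 min at room temperature, and luminescence was read.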
Numbers without * were called inactive; ? = inconclusive; · = no result given.

SMILES | D1 agonist | DRD3 antagonist | D1 PAM | D1 antagonist | D3 ag
CCC(=O)N(CCC1(C(C)C)CCOC(C)(C)C1)C(C)c1cccs1 (centres undefined) | 0.4 | 3.8 | 5.2 | 0.4 | -16.1
Cc1ccc(NC(=O)/C(C#N)=C/c2cc(C)n(-c3ccc(F)cc3)c2C)cc1C | 1.3 | · | -0.4 | 2.9 | 6.2
O=C1[C@@H]2Cc3ccccc3CN2C(=O)N1c1cccc(F)c1 | 0.8 | -11.0 | 2.4 | -6.8 | 37.4*
O=C(NC(=O)N1CCN(c2cccc(Cl)c2)CC1)c1ccccc1 | 4.1 | -72.0* | -11.3 | -28.6 | -25.0
COc1ccc(C2=NN(CCC(=O)NCCc3ccccc3)C(=O)CC2)cc1 | 0.7 | · | 7.6 | -5.5 | -8.3
CC1CC(=O)Nc2ccccc2S1(=O)=O (centres undefined) | 2.4 | -2.7 | -1.1 | -32.2* | 5.9
Cc1c(C(=O)OCC(=O)N2c3ccccc3CC2C)oc2ccccc12 (centres undefined) | 1.3 | 27.4 | 1.4 | -65.2* | -1.4
COc1ccc(N(C(=O)CNC(=O)c2cccs2)C(C(=O)NCC2CCCO2)c2ccccc2)cc1 (centres undefined) | 29.6 | 4.1 | -5.5 | -13.3 | 13.2
C/C(=N\NC(=O)c1cc(-c2ccc(Br)s2)[nH]n1)c1ccncc1 | 2.7 | -2.2 | -1.2 | -0.2 | -2.3
COCc1c(Br)c(C)nc2sc3c(=O)n(-c4cccc(Br)c4)nnc3c12 | 0.7 | · | 0.3 | 0.3 | -11.9
CCC(C)NC(=O)c1ccc2nc(Cc3ccc(OC)cc3)oc2c1 (centres undefined) | 1.2 | 3.0 | -0.1 | 17.8 | 7.6
Cc1ccccc1C(=O)NNC1=NCCC1 | 2.6 | -11.6 | -1.1 | -1.5 | 0.1
O=S(=O)(c1ccc2c(c1)OCCO2)N1CCN(S(=O)(=O)c2ccccc2Cl)CC1 | 3.4 | · | -3.4 | -12.5 | ·
COc1ccc(NC(=O)CCc2nc(-c3ccccc3F)no2)cc1 | 11.3 | 21.2 | -4.2 | -19.4 | 1.1
CCC(=O)N/C(=N/c1nc(C)cc(C)n1)Nc1ccc(C)cc1 | 0.3 | 1.8 | -7.7 | -42.6* | 0.9
C/C=C/c1ccc(OCCCCOc2ccc(OC)cc2)c(OC)c1 | 5.1 | -0.6 | -4.0 | -1.0 | 2.1
CCN(CC)CCCNc1ccc2ncn3c4ccc(O)cc4c(=O)c1c23 | · | 7.4 | · | · | -10.5
CN1CCN(CC(=O)Nc2nc3c(s2)CCCC3)CC1 | 0.9 | 0.3 | -1.4 | -24.5 | -4.5
CC1CN(C(=O)CCC(=O)NCc2ccccc2)c2cc(Cl)ccc2O1 (centres undefined) | 4.7 | 1.6 | 10.3 | 7.2 | -5.2
Cc1ccc2nc(/C(C#N)=C\c3ccc([N+](=O)[O-])o3)[nH]c2c1 | 16.4 | -27.0 | -6.5 | -10.0 | 25.7
O=C(c1ccccc1)N1CCCCC(Sc2nnnn2-c2ccccc2)C1=O (centres undefined) | 0.6 | -59.7* | 1.8 | -1.3 | -10.3
Cn1c(CN2CCCCC2)nc2cc(NC(=O)c3ccccc3)ccc21 | 0.1 | 14.0 | -2.5 | 2.9 | 11.8
COC(=O)c1cc(NC(=O)CSc2ncn[nH]2)ccc1Cl | 1.2 | 8.2 | -3.6 | -44.0* | 7.0
O=[N+]([O-])c1ccc(/C=N/Nc2ccc3ccccc3c2)o1 | 39.9* | -88.9* | -2.5 | 11.0 | -19.4
CCN1CCN(C(=O)c2ccccc2N(Cc2ccccc2)S(C)(=O)=O)CC1 | 3.5 | 13.1 | -4.2 | 9.2 | -13.6
SMILES | D1 agonist | DRD3 antagonist | D1 PAM | D1 antagonist | D3 ag
COc1ccc(C2=NOC(Cn3nc(C(=O)NCC4CC4)cc3-c3ccccc3)C2)cc1 (centres undefined) | 1.5 | 24.1 | -6.3 | 5.6 | -1.3
Cc1ccc(C(=O)NCC(=O)N2CCC(Cc3ccccc3)CC2)cc1 | 9.3 | 5.9 | -2.2 | -35.8* | 2.2
Cc1[nH]nc(SCC(=O)Nc2cccc(O)c2)c1[N+](=O)[O-] | 0.8 | 13.3 | -1.8 | -0.1 | 0.3
Cc1ccc(C(=O)Nc2cccc(C(=O)OCc3cc(=O)n4nc(C5CC5)sc4n3)c2)cc1 | 33.0* | · | 0.2 | -6.3 | 6.3
Nc1ccc(-c2c3ccc(=O)cc-3oc3cc(O)ccc23)cc1C(=O)O | 245.4* | -54.9* | 1.1 | -1.1 | -16.3
Cc1ccc(Cl)cc1N1CCN(C(=O)c2ccc(C)c(-n3c(C)nc4cccnc43)c2)CC1 | 69.4* | · | 2.8 | -32.3* | -6.8
C/C(=N\NC(=O)C(C)Oc1ccc([N+](=O)[O-])cc1)c1ccccn1 (centres undefined) | 2.1 | -105.8* | -8.2 | -2.4 | -90.5
CCCn1c(O)c(N=NC(=O)CNC(=O)/C=C/c2ccc(OC)cc2)c2ccccc21 | -0.7 | -50.0* | 4.7 | -22.1 | -18.1
CCc1nc2ccc(C(=O)Nc3nnc(C)s3)cc2nc1CC | 2.6 | -3.3 | -8.4 | -42.3* | -20.7
O=C(/C=C/c1ccccc1)c1ccc(NC2=NCCCS2)cc1 | 6.8 | -0.5 | -8.2 | 0.4 | 16.6
CC(NC(=O)COC(=O)c1ccccc1F)C1CC2CCC1C2 (centres undefined) | · | -0.5 | · | · | -3.8
CC1CCN(C(=O)c2ccc(NC(=O)c3nsc4ccccc34)cc2)CC1 | -0.1 | · | 0.3 | 7.5 | -4.3
CC1OC23CCCCC2C(C#N)(C(=N)O3)C1(C#N)C#N (centres undefined) | -1.0 | 3.6 | -3.6 | -43.3* | 6.1
COc1ccc(C(=O)C2CCCN(Cc3cc(Cl)ccc3O)C2)c(OC)c1 (centres undefined) | 5.5 | -54.4* | 2.1 | -22.6 | -19.7
Cc1ccc(OCc2cc(C(=O)NCc3cn4ccccc4n3)no2)cc1C | 15.9 | -24.5 | 0.8 | -20.4 | -3.1
O=C(Nc1ccc(-c2nc3cc(Cl)ccc3c(=O)o2)cc1)c1ccco1 | 1.0 | -21.5 | -8.6 | -31.9* | 8.4
OCC1CCCN(c2nc(CN3CCCCC3)nc3scc(-c4ccccc4)c23)C1 (centres undefined) | 2.7 | -16.0 | -1.6 | -9.6 | -8.9
Cc1cc(OCCCn2ccnc2)cc(C)c1Cl | 7.7 | 23.7 | -8.9 | -31.5* | 5.1
CC(Oc1ccccc1)C(=O)Nc1ccc(C(N)=O)cc1 (centres undefined) | 13.5 | ? | 4.3 | -27.2 | -31.3
COc1ccc(C(=O)NC2CC2)cc1OC1CCN(Cc2ccc(F)cc2)CC1 | 1.3 | ? | -20.2 | -40.4* | -18.2
COc1ccc(-n2c(SCC(=O)N3CCCc4ccccc43)nc3c([nH]c4ccccc43)c2=O)cc1 | 0.2 | · | -2.8 | -8.5 | -7.3
c1ccc(SCCN2CCN(c3ccccc3)CC2)cc1 | 0.8 | -102.9* | -8.2 | 0.8 | -7.9
COC(=O)c1c(-c2ccc(OC)cc2)sc2cc3c(cc12)OCO3 | 7.7 | 97.6 | -3.0 | · | 18.9
COc1ccccc1Cn1c(=S)[nH]c2cc(C(=O)NCc3cccnc3)ccc2c1=O | 5.2 | -9.1 | -3.4 | -30.7* | -13.0
NC(=O)c1nsc(C(=O)N(c2ccccc2)C(C(=O)NCc2ccc(F)cc2)c2ccc(O)cc2)c1N (centres undefined) | 11.7 | 95.1 | 3.1 | 5.6 | 13.9
C=CCNC(=O)COC(=O)c1ccc(Sc2nncn2C)c([N+](=O)[O-])c1 | 0.1 | -11.1 | 2.2 | -32.1* | 1.1
